High-throughput results from PubChem.
Compounds with a hit are over-represented: about 19% of the library has one in this group of screens.
TDP1 cell noCPT – qHTS for Inhibitors of human tyrosyl-DNA phosphodiesterase 1 (TDP1): qHTS in cells in absence of CPT; DT40 Tdp1-/- hTDP1 cells, no CPT, ATP luminescence, 48 h; Potency, µM (top dose mostly 46.2 µM), usual class: inhibitors; hit rate 15% among 420,000; AID 686978, 2013; also: nearly all actives have a fitted effect of over 55% in size
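Growth of hTDP1-complemented DT40 Tdp1-knockout cells is measured by ATP luminescence after at least 48 hr compound exposure at 37 °C, with DMSO substituting for the 20 nM CPT used in the parallel screen.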
IL-1B inflam inh – inflammasome signaling inhibition, IL-1 beta readout | THP-1 LPS/ATP IL-1B secretion, AlphaLISA, 16 h; hits give low values | activity change, % at 57.5 µM | hit rate 4.7% among 360,000 | AID 743279; in the data active = activity change below about -50%; inconclusive = mostly about -30% to -49%
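THP-1 cells pretreated 1 hr with compounds (up to 57.5 uM final), then stimulated with LPS (250 ng/mL final) plus ATP (1.25 mM final); secreted IL-1B measured by AlphaLISA after 16 hr, decreased signal indicating inhibition.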
HT1080 IDH1KD tx – HT-1080 IDH1 knockdown cell toxicity (counter line); hit rate 2% among 360,000; AID 686971; HT-1080 IDH1 knockdown viability, ATP luminescence, 48 h; Potency, µM (top dose mostly 46.1 µM), hits mostly cytotoxic
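CellTiter-Glo luminescence after 48 h compound exposure at 37 degrees C of IDH1-knockdown HT-1080 cells in 5% FBS RPMI. %Activity scaled between DMSO wells and cell-free media wells, with curves fitted and assigned curve classes.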
uPA surface inh – inhibitors of cell surface uPA generation; cell surface uPA generation assay, qHTS; Potency, µM (series often up to 38.3 µM), most hits filed as inhibitors; hit rate 0.31% among 330,000; active = well fitted inhibition curve with a large enough effect; inconclusive = small, poorly fitted or top-dose-only effect; inactive = no such curve, though single readings can be large or run the other way; tested in mouse RAW 264.7 cells; also: nearly all actives have a fitted effect of over 55% in size
HT1080NT lethal – kills 2HG-producing HT-1080-NT fibrosarcoma cells; hit rate 1.6% among 360,000; Potency, µM (highest dose often 46.1 µM), usual class: cytotoxic; AID 686970; HT-1080-NT fibrosarcoma viability, CellTiter-Glo ATP luminescence, 48 h;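 also: NT is the 2HG producing partner of a matched IDH1 knockdown line; nearly all actives have a fitted effect of over 55% in size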
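Fibrosarcoma NT cells, 750 per well in 5% FBS RPMI, were exposed to compound for 48 hours. Viability: CellTiter-Glo luminescence.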
TDP1 cell CPT – growth inhibition of DT40 Tdp1-/-;hTDP1 cells with camptothecin (screen for TDP1 inhibitors); hit rate 12% among 420,000; chicken DT40 Tdp1-/-;hTDP1 cells + 20 nM CPT, ATP luminescence, 48 h; Potency, µM (series often up to 46.2 µM), actives largely listed as inhibitors; AID 686979; also: nearly all actives have a fitted effect of over 55% in size
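Chicken DT40 Tdp1-/- cells stably complemented with human TDP1 were seeded at 400 cells/well in medium containing 20 nM camptothecin, exposed to pin-transferred compounds, and grown at 37 °C for at least 48 hr. Viability was read as ATP luminescence.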
A number is an active result; . = inactive; ? = inconclusive; / = not tested or not shown; [ ] = another dose, or the depositor's remark. Unless noted, calls follow the shape of the dose curve; as a rule, active = well fitted curve in the direction sought with a large enough effect; inconclusive = small, poorly fitted or top-dose-only effect, or another doubt; inactive = no such curve, though single readings can be large; an effect the other way counts as inactive or inconclusive.

SMILES	TDP1 cell noCPT	IL-1B inflam inh	HT1080 IDH1KD tx	uPA surface inh	HT1080NT lethal	TDP1 cell CPT
CCN(CC)S(=O)(=O)c1cc(C(=O)Nc2ccccc2[N+](=O)[O-])ccc1Cl	16.4µM	-88.9	?	.	.	?
CCC(C)Sc1ccc([C@@H]2[C@@H]3C(=O)N(CC)C(=O)[C@@H]3[C@]3(C(=O)OC)CCCCN23)cc1 (stereo partly drawn)	20.6µM	.	.	.	.	?
COc1ccccc1S(=O)(=O)Cc1ccc(C(=O)NCc2ccc(Cl)cc2)o1	18.4µM	/	/	/	/	?
CCN(c1cccc(C)c1)S(=O)(=O)c1ccc2c(c1)N(C(C)=O)CCS2	.	.	.	.	.	?
N#CCCn1cc(C(=O)N2CCOCC2)c(-c2ccc3c(c2)OCCO3)n1	.	.	.	.	.	.
COc1ccc(C2=NOC(C(=O)NCc3ccccn3)C2)cc1 (stereo not drawn)	.	.	.	.	.	.
Cn1ncc2c(NNC(=O)C3CCCCC3)ncnc21	.	.	.	.	.	.
CCOC(=O)c1nnn(C(CC)C(=O)Nc2c(C)cccc2C)c1C(=O)OCC (stereo not drawn)	.	/	/	/	/	.
COc1ccc(OC)c(CNC(=O)C2CCN(c3ncnc4c3nc3n4CCCCC3)CC2)c1	.	/	/	/	/	.
CC1Cc2ccccc2N1C(=O)CSc1nnc(N)s1 (stereo not drawn)	.	.	.	.	.	.
COc1ccccc1CNC(=O)c1ccc(N2CCCC2)c(NC(=O)NCc2ccc(F)cc2)c1	.	/	/	/	/	?
C/C(=N\Nc1nc2ccccc2[nH]1)c1ccc2c(c1)OCCO2	?	-54	?	.	.	?
CC(=O)OC[C@@]1(O)C[C@@]23CC[C@@H]4c5ccoc5CC[C@@]4(C)[C@@H]2CCC1C3	.[9.04 µM]	/	/	/	/	.[9.04 µM]
CCOC(=O)c1ccc2c(c1)NCc1cccc(OC)c1O2	10µM	.	.	.	.	10µM
CCOC(=O)C1CCN(Cc2ccc(OCc3ccccc3)cc2)CC1	.	.	.	.	.	.
Cc1onc(-c2ccccc2)c1C(=O)NC1C(=O)N2C(C(=O)O)C(C)(C)S[C@@H]12 (stereo partly drawn)	.	/	/	/	/	.
O=C(/C=C\c1ccc2c(c1)OCO2)NC1CC(=O)N(c2ccc(F)cc2)C1 (stereo not drawn)	.	/	/	/	/	.
Cc1ccc(CSCCNC(=O)CSCc2ccc([N+](=O)[O-])cc2)cc1	?	.	.	/	.	.
COc1ccc(NC(=O)CNC(=O)C2CCCCC2)cc1OC	?	.	.	?	.	.
CCCCCCN1C[C@H](O)[C@@H](n2cc(C3CC3)nn2)C[C@@H]1c1ccc(C)cc1	26µM	.	.	/	.	?
CCCn1cc(S(=O)(=O)c2cc(C)ccc2C)c(=O)c2cc(F)c(N3CCN(CC)CC3)cc21	.	/	/	/	/	?
Cc1cc(N/N=C2/CCCc3ccccc32)nc2ccccc12	10µM	.	.	.	?	?
CCCCCCN1CC(C(=O)OCC)C(=O)C1=O (stereo not drawn)	.	.	.	.	.	.
CCN1C(=O)C(O)(CC(=O)/C=C/C=C/c2ccccc2)c2ccccc21 (stereo not drawn)	?	?	.	.	.	23µM
O=S(=O)(Nc1ccc(-c2ccc(N3CCCC3)nn2)cc1)c1cc(F)ccc1F	.	/	/	/	/	?
O=[N+]([O-])c1cccc(C2(O)COc3ccccc3O2)c1 (stereo not drawn)	.	.	.	.	.	.
COc1cc(NC(=O)N2CCC3(CC2)Nc2cc(F)ccc2-n2cccc23)cc(OC)c1OC	25.9µM	/	/	/	/	16.4µM
C[C@@]12CCC3[C@@](CCC4[C@@]3(C)CCC[C@@]4(C)C(=O)NCc3ccccc3)(CC1=O)C2 (stereo partly drawn)	18.4µM	.	.	.	.	?
COc1cc(-c2c(-c3ccc4c(c3)OCO4)noc2-c2ccsc2)cc(OC)c1OC	.	/	/	/	/	?
